The text below walks through data of PubChem BioAssay AID652017 (The Scripps Research Institute Molecular Screening Center, 2013).

The structures appear in SMILES notation. Hit rate of the full screen: of about 370,000 compounds, about 3,800 (1%) were called active. What follows is part of a selection rich in actives, with near analogues and random picks from the rest. Values without a mark were called inactive. Rule as the data show it: active = activation above about 7.8%; inactive = the rest.

The assay is described as follows: SMARCA2 (BRM) function activators, primary screen, cell-based, luminescence, high throughput (AID 652017).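 Also: 0% = vehicle wells and 100% = reference activator wells.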 Conditions: MG213 cells, MMTV-luciferase reporter, dexamethasone, overnight; at 9.1 µM; hits give high values.
As for `O=C(CNS(=O)(=O)c1ccccc1F)N1CCN(c2ccccn2)CC1`, the activation is -3.89%.

For the compound `CCCCCCCCN1C(=O)[C@@H](CC(=O)NCc2ccc(C)o2)C[C@@]2(C(=O)OC)C1=C[C@H](C(C)(C)C)O[C@@H]2C`, the activation was -5.88%.

In the case of `Cc1cc(C(=O)NNC(=S)Nc2ccccc2C)cs1`, the activation is 8.64% (active).

In the case of `CC(=O)Nc1cc(-c2ccc(N3CCN(C)CC3)cc2)cn2c(-c3cccc(C(=O)N(C)C)c3)cnc12`, the activation is 5.35%.

Take `O=C(Nc1ccc(F)cc1)c1cc2c(s1)CCCC2`: the activation is 10.2% (active).

Regarding `C=CS(=O)(=O)N(Cc1nnn(Cc2ccccc2)c1Br)[C@H](C(=O)OC)C(C)C`, the activation is 3.93%.

`CN(C)c1nc(NN)nc(Nc2ccc(F)cc2)n1`: the activation is -0.18%.

`CCc1cc(C(c2ccccc2OC)N2CCOCC2)c(NC(=O)c2ccccc2)s1` (stereo not drawn): the activation is -0.4%.

In the case of `Cc1cc(C)nc(Nc2n[nH]c(-c3ccccc3N)n2)n1`, the activation was 8.89% (active).

With `COCC(=O)N1CCCC(C(=O)c2ccc(C(F)(F)F)cc2)C1` (stereo not drawn), the activation is -2.48%.

As for `Cc1ccc(S(=O)(=O)CC(=O)Nc2c(C)n(C)n(-c3ccccc3)c2=O)cc1`, the activation was -1.75%.

Turning to `CCCCNc1ccc(C(=O)Nc2cccc(C)n2)cc1[N+](=O)[O-]`, the activation is -1.63%.

Take `Cc1sc2nc(SCC(=O)c3ccc(O)c(O)c3)n(Cc3ccco3)c(=O)c2c1C`: the activation was -5.31%.

On to `Cc1cc(C(=O)NNC(=S)NC(C)c2ccccc2)cs1` (stereo not drawn), for which the activation is -0.96%.

With `O=C(Nc1ccc2sc3ccccc3c(=O)c2c1)c1ccccc1Cl`, the activation is 5.49%.

For `CCOC(=O)Nc1ccc(NC(=O)OCC)cc1`, the activation is 11.1% (active).

Regarding `CCOC(=O)C1(Cc2ccccc2)CCN(Cc2cn(C(C)=O)c3ccccc23)CC1`, the activation is -3.37%.

Consider `CCN(CC)CCNC(=O)Cn1cnc2sc(C)c(S(=O)(=O)N3CCOCC3)c2c1=O`, for which the activation is -6.85%.

Regarding `COc1cccc(CNC(=O)C2CCCN(c3nc4ccccc4o3)C2)c1OC` (stereo not drawn), the activation is -3.99%.

Regarding `CC1CCN(C(=O)c2ccc3c(=O)n4c(nc3c2)CCCCC4)CC1`, the activation was -1.07%.

For `CCOC(=O)[C@]12CCCCC/C=C\1N(Cc1ccc(OC)cc1)C(=O)[C@H]2CC(=O)NCCCN1CCCC1=O`, the activation is -2.38%.

In the case of `O=C(CCNS(=O)(=O)c1ccccc1)NCCCc1ccccc1`, the activation was -1.66%.

Turning to `COc1ccc(S(=O)(=O)N(C)C)cc1NC(=O)CSc1ncccn1`, the activation was 1.65%.

Consider `CC(=O)Nc1cccc(-c2cc(NC(C)=O)c3ncc(-c4ccccc4)n3c2)c1`, for which the activation is -12.2%.

With `COc1ccc2nc(/N=C(\N)NC(=O)Nc3ccccc3)nc(C)c2c1`, the activation was 28.8% (active).

Turning to `O=C(c1cccc(C(F)(F)F)c1)N1CC[C@H]2[C@H](CCCN2Cc2cc(F)cc(F)c2)C1`, the activation was -1.61%.

Turning to `CSc1ncc(C(=O)NCCCc2ccccc2)c(C)n1`, the activation is -0.15%.

Consider `Cc1cc(C)cc(-c2nnc(SCC(=O)NC3CC3)o2)c1`, for which the activation is 2.96%.

`COc1ccccc1-c1sc2ccccc2c1-c1ccc(Br)nc1`: the activation was -0.09%.

`CC(=O)Nc1cc(-c2cccc(CO)c2)cn2c(-c3cccc(C(F)(F)F)c3)cnc12`: the activation was -2.27%.

For `COC(=O)c1ccccc1-n1cc(COC(=O)NCCc2ccccc2)nn1`, the activation was -2.76%.

For the compound `CN(C(N)=NC(=O)/C=C/c1ccccc1)C(C#Cc1ccccc1)Cc1ccccc1` (stereo not drawn), the activation was -4.38%.

Turning to `O=C(c1cccs1)C1C(c2ccc(Br)cc2)NC(=S)NC1(O)C(F)(F)F` (stereo not drawn), the activation is 9.18% (active).

For the compound `Cc1ccc(CNC(=O)COc2ccc(S(=O)(=O)NC(C)C)cc2)cc1`, the activation was -3.1%.

For the compound `COc1c(O)cc2oc(-c3ccc(O)c(O)c3)cc(=O)c2c1O`, the activation is 8.25% (active).

Consider `CN(C)C(CNC(=O)c1ccc(OCc2cn3ccccc3n2)cc1)c1ccco1` (stereo not drawn), for which the activation was 11.2% (active).

Turning to `CC(NC(=O)c1ccc(Cl)cc1)C(=O)N1CCCCC1` (stereo not drawn), the activation is 0.9%.

On to `CCOc1cc(NC(=S)NCCCN(C)C)c(OCC)cc1NC(=O)C1CC1`, for which the activation is 1.16%.

Consider `O=C(CSc1ncnc2c1nnn2Cc1ccc(F)cc1)NC1CCCC1`, for which the activation is -2.99%.

In the case of `CCC(=O)OCCCN1C(=O)CCC12CCC(c1ccccc1)CC2` (stereo not drawn), the activation is -3.5%.

In the case of `COC(=O)/C=C/C(=O)NCc1ccco1`, the activation was 1.96%.

Consider `CCOC(=O)[C@]12CCCCC/C=C\1N(Cc1ccc(OC)cc1)C(=O)[C@H]2CC(=O)NCc1ccc(C)o1`, for which the activation is -0.44%.

For `COc1ccc(C2C(C(C)=O)=C(O)C(=O)N2c2nccs2)cc1` (stereo not drawn), the activation is 1.1%.

For `Cc1nn(Cc2ccc(Cl)c(Cl)c2)c(C)c1NC(=O)c1cc(C2CC2)on1`, the activation is -4.98%.

Take `COc1ccccc1C1=Nc2cccc3cccc(c23)N1`: the activation is 8.11% (active).

Take `COCC1CCN(C(=O)C2CCC(=O)N(Cc3cccc(C(F)(F)F)c3)C2)CC1` (stereo not drawn): the activation was 13.1% (active).

Turning to `COc1ccc(CN2C(=O)N3Cc4cc(OC)ccc4C3CS2(=O)=O)cc1` (stereo not drawn), the activation is -5.55%.

In the case of `Cc1ncn2cc(-c3ccc(Cl)cc3Cl)[nH]c(=O)c12`, the activation was 5.25%.
